Experimental data as given in PubChem BioAssay (EPA / NIEHS).
Where “and” joins values, the source holds several entries; their conditions need not be identical. Equal values may be shown once. A structure can be active in one record and inactive in another. Calls of active or inactive are those of the source. Rule for the calls: active = hit-call score of the fitted dose curve at least 0.9, where 1 is the maximum; inactive = score below 0.9.

The compounds below were run on Interferon-gamma inducible Protein 10 (IP10), CXCL10 (gene 3627) (assay: BSK_hDFCGF_IP10: BioMAP Diversity Plus: hDFCGF Assay for Interferon-gamma inducible Protein 10 (IP10) Biomarker Activity (AID 2283053)). Details: primary human foreskin fibroblasts; actives raise or lower the signal.
Procedure, shortened: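 Human foreskin fibroblast primary cells (hDFCGF system) were dosed with chemical and assayed at 24 h; IP-10 measured by ELISA. Activity fitted bidirectionally relative to DMSO negative control as baseline.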

Q: For `Nc1ccc(-c2ccc(N)c(N)c2)cc1N`, which outcome is on record?
A: inactive

Q: With `O=c1[nH]c(Cl)c(Cl)cc1Cl` as the compound, how does the outcome read?
A: inactive

Q: `O=C(O)CCCc1ccc(N(CCCl)CCCl)cc1` was tested. Which outcome did it give?
A: inactive

Q: Which AC50 does the source give for `COC(C)(C)CCC[C@H](C)C/C=C/C(C)=C/C(=O)OC(C)C` here?
A: 33.7 µM (active)

Q: `O=P1(NCCCl)OCCCN1CCCl` (stereo unspecified) was tested. Which outcome did it give?
A: inactive

Q: Which outcome does the source give for `O=S(=O)(c1ccccc1)c1ccccc1` here?
A: inactive

Q: `Clc1ccc(-c2ccccc2)cc1` was tested. Which outcome did it give?
A: inactive

Q: For `Oc1cc(Cl)ccc1Cl`, which outcome is on record?
A: inactive

The compounds below were run on Urokinase-type plasminogen activator receptor (uPAR), PLAUR (gene 5329) (assay: BSK_CASM3C_uPAR: BioMAP Diversity Plus: CASM3C Assay for Urokinase-type plasminogen activator receptor (uPAR) Biomarker Activity (AID 2283054;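 note: cell-surface uPAR protein level quantified by ELISA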)). Details: primary human coronary artery smooth muscle cells; actives raise or lower the signal.

Q: For `Nc1ccc(-c2ccc(N)c(N)c2)cc1N`, which outcome is on record?
A: inactive

Q: With `O=c1[nH]c(Cl)c(Cl)cc1Cl` as the compound, how does the outcome read?
A: inactive

Q: `O=C(O)CCCc1ccc(N(CCCl)CCCl)cc1` was tested. Which AC50 did it give?
A: 30.6 µM (active) and 20 µM (active)

Q: `COC(C)(C)CCC[C@H](C)C/C=C/C(C)=C/C(=O)OC(C)C` was tested. Which AC50 did it give?
A: 31.2 µM (active)

Q: How did the outcome turn out when `O=P1(NCCCl)OCCCN1CCCl` (stereo unspecified) was run?
A: inactive

Q: `O=S(=O)(c1ccccc1)c1ccccc1` was tested. Which outcome did it give?
A: inactive

Q: With `Clc1ccc(-c2ccccc2)cc1` as the compound, how does the outcome read?
A: inactive

Q: For `Oc1cc(Cl)ccc1Cl`, which outcome is on record?
A: inactive

Each compound was assayed on Vascular cell adhesion molecule 1 (VCAM1), VCAM1 (gene 7412) (assay: BSK_CASM3C_VCAM1: BioMAP Diversity Plus: CASM3C Assay for Vascular cell adhesion molecule 1 (VCAM1) Biomarker Activity (AID 2283055;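 note: VCAM-1 protein level quantified by ELISA on the cells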)). Details: primary human coronary artery smooth muscle cells; actives raise or lower the signal.

Q: For `Nc1ccc(-c2ccc(N)c(N)c2)cc1N`, which AC50 is on record?
A: 10 µM (active)

Q: For `O=c1[nH]c(Cl)c(Cl)cc1Cl`, which outcome is on record?
A: inactive

Q: `O=C(O)CCCc1ccc(N(CCCl)CCCl)cc1` was tested. Which AC50 did it give?
A: 17 µM (active) and 20 µM (active)

Q: For `COC(C)(C)CCC[C@H](C)C/C=C/C(C)=C/C(=O)OC(C)C`, which AC50 is on record?
A: 20 µM (active)

Q: With `O=P1(NCCCl)OCCCN1CCCl` (stereo unspecified) as the compound, how does the outcome read?
A: inactive

Q: With `O=S(=O)(c1ccccc1)c1ccccc1` as the compound, how does the outcome read?
A: inactive

Q: For `Clc1ccc(-c2ccccc2)cc1`, which outcome is on record?
A: inactive

Q: Which outcome does the source give for `Oc1cc(Cl)ccc1Cl` here?
A: inactive

These compounds were tested on Collagen III, COL3A1 (gene 1281) (assay: BSK_hDFCGF_CollagenIII: BioMAP Diversity Plus: hDFCGF Assay for Collagen III Biomarker Activity (AID 2283056)). Details: primary human foreskin fibroblasts; actives raise or lower the signal.
Procedure, shortened: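 Response relative to DMSO, fitted in both directions, reflects ELISA-measured collagen III in human primary skin fibroblasts 24 h after compound addition.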

Q: `Nc1ccc(-c2ccc(N)c(N)c2)cc1N` was tested. Which AC50 did it give?
A: 20 µM (active)

Q: For `O=c1[nH]c(Cl)c(Cl)cc1Cl`, which outcome is on record?
A: inactive

Q: With `O=C(O)CCCc1ccc(N(CCCl)CCCl)cc1` as the compound, how does the AC50 read?
A: 20 µM (active)

Q: What about the outcome of the same compound?
A: inactive

Q: `COC(C)(C)CCC[C@H](C)C/C=C/C(C)=C/C(=O)OC(C)C` was tested. Which AC50 did it give?
A: 16.6 µM (active)

Q: With `O=P1(NCCCl)OCCCN1CCCl` (stereo unspecified) as the compound, how does the outcome read?
A: inactive

Q: How did the outcome turn out when `O=S(=O)(c1ccccc1)c1ccccc1` was run?
A: inactive

Q: `Clc1ccc(-c2ccccc2)cc1` was tested. Which outcome did it give?
A: inactive

Q: Which outcome does the source give for `Oc1cc(Cl)ccc1Cl` here?
A: inactive

These compounds were tested on Epidermal growth factor receptor (EGFR), EGFR (gene 1956) (assay: BSK_hDFCGF_EGFR: BioMAP Diversity Plus: hDFCGF Assay for Epidermal growth factor receptor (EGFR) Biomarker Activity (AID 2283057)). Details: primary human foreskin fibroblasts; actives raise or lower the signal.
Procedure, shortened: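 Primary human foreskin fibroblasts were exposed to compound for 24 h, after which cell-surface EGFR was quantified by ELISA. Activity was fitted bidirectionally against the DMSO negative control as baseline.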

Q: How did the outcome turn out when `Nc1ccc(-c2ccc(N)c(N)c2)cc1N` was run?
A: inactive

Q: How did the outcome turn out when `O=c1[nH]c(Cl)c(Cl)cc1Cl` was run?
A: inactive

Q: `O=C(O)CCCc1ccc(N(CCCl)CCCl)cc1` was tested. Which outcome did it give?
A: inactive

Q: How did the outcome turn out when `COC(C)(C)CCC[C@H](C)C/C=C/C(C)=C/C(=O)OC(C)C` was run?
A: inactive

Q: How did the outcome turn out when `O=P1(NCCCl)OCCCN1CCCl` (stereo unspecified) was run?
A: inactive

Q: `O=S(=O)(c1ccccc1)c1ccccc1` was tested. Which outcome did it give?
A: inactive

Q: How did the outcome turn out when `Clc1ccc(-c2ccccc2)cc1` was run?
A: inactive

Q: With `Oc1cc(Cl)ccc1Cl` as the compound, how does the outcome read?
A: inactive
